Consider 25 compounds from PubChem BioAssay (NCATS).

Experiment [1] is described as follows: qHTS of pediatric cancer cell lines to identify multiple opportunities for drug repurposing: Primary screen for TC32 cells (AID 1347089). Note: nearly all actives have a fitted effect of over 60% in size. Put shortly: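 In the primary qHTS, MIPE compounds were tested at 11 concentrations (0.78 nM to 46 µM) and NPC compounds at 8 (0.59 nM to 46 µM) on TC32 cells for 48 h. CellTiter-Glo luminescence gave viability.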
A short description of experiment [2]: qHTS of pediatric cancer cell lines to identify multiple opportunities for drug repurposing: Primary screen for SK-N-MC cells (AID 1347093). The method in brief:
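Metabolically active cells were quantified by ATP-dependent luminescence (CellTiter-Glo, 15 min at room temperature) following 48 h treatment. Cells had been plated at 500-1,000 per well and settled for 5 h beforehand.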

The nature of experiment [3]: qHTS of pediatric cancer cell lines to identify multiple opportunities for drug repurposing: Primary screen for NB-EBc1 cells (AID 1347095). The method in brief:
(§1)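 Readout: CellTiter-Glo luminescence, 48 h treatment. Controls DMSO (neutral) and bortezomib 2.3 µM final (positive). Potency and efficacy taken from primary-screen concentration-response curves.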

Experiment [4] is described as follows: qHTS of pediatric cancer cell lines to identify multiple opportunities for drug repurposing: Primary screen for U-2 OS cells (AID 1347096). Note: nearly all actives have a fitted effect of over 50% in size. The method in brief: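 Cells (500-1,000/well) in growth media were settled 5 h at 37 degrees C, then given compounds for 48 h. Viability was read as CellTiter-Glo luminescence. Primary runs used MIPE at 11 points (0.78 nM-46 µM) and NPC at 8 points (0.59 nM-46 µM); follow-ups used 11 points.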

Experiment [5] can be described thus: qHTS of pediatric cancer cell lines to identify multiple opportunities for drug repurposing: Primary screen for BT-37 cells (AID 1347094). Put shortly:
as §1

Experiment [6] can be described thus: qHTS of pediatric cancer cell lines to identify multiple opportunities for drug repurposing: Primary screen for DAOY cells (AID 1347090). Note: nearly all actives have a fitted effect of over 55% in size. Put shortly:
(§2)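 Eight- or eleven-point concentration series, 48 h treatment at 37 degrees C in growth media; readout CellTiter-Glo luminescence. Potency and efficacy were taken from the concentration-response curves.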

Experiment [7] in a line: qHTS of pediatric cancer cell lines to identify multiple opportunities for drug repurposing: Primary screen for SJ-GBM2 cells (AID 1347091). The method in brief: as §2
Experiment [8] can be described thus: qHTS of pediatric cancer cell lines to identify multiple opportunities for drug repurposing: Primary screen for A673 cells (AID 1347092). Note: nearly all actives have a fitted effect of over 45% in size. The method in brief: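 48 h compound exposure, A673, 500-1,000 cells/well, 37 degrees C/5% CO2. MIPE: 11-point, 0.78 nM-46 µM; NPC: 8-point, 0.59 nM-46 µM (final). Readout CellTiter-Glo luminescence after 15 min RT.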

Results filed as inconclusive are left out. A number with no mark means an inactive call. Calls of active or inactive are those of the source. Calls come from the whole dose curve; as a rule, active = well fitted curve in the direction sought with a large enough effect; inconclusive = small, poorly fitted or top-dose-only effect, or another doubt; inactive = no such curve, though single readings can be large; an effect the other way counts as inactive or inconclusive.
Potency is the fitted concentration of half-maximal effect.

As for `C[C@@H](NC(=O)c1ncnc(N)c1Cl)c1ncc(C(=O)Nc2cc(C(F)(F)F)c(Cl)cn2)s1`, the Potency entry in experiment [1] and in experiment [4] was “inactive” each time. Also, the Potency in experiment [2] is 16.6 µM (active); in experiment [3], 14.8 µM (active).

For `CCCCCCCCCCCCCC(=O)N[C@H](CO)[C@H](O)c1ccc([N+](=O)[O-])cc1`, the Potency entry in experiment [1] and in experiment [4] was “inactive” each time. Moreover, the Potency in experiment [2] was 18.7 µM (active); in experiment [5], 13.7 µM (active).

Take `Cc1ccc(C(=O)N(CCCN)[C@@H](c2oc3cc(Cl)ccc3c(=O)c2Cc2ccccc2)C(C)C)cc1`: the Potency is 0.001 µM (active) in experiment [6]; 0.001 µM (active) in experiment [7]; 0.001 µM (active) in experiment [8]; 23.5 µM (active) in experiment [2]; 0.001 µM (active) in experiment [5]; 0.001 µM (active) in experiment [3].

Regarding `CCOc1ccccc1N=Nc1c(C)[nH]n(-c2nc(-c3ccccc3)cs2)c1=O`, the Potency entry in experiment [1], in experiment [5], in experiment [3] and in experiment [4] was “inactive” throughout. Further, the Potency in experiment [2] was 0.209 µM (active).

Take `COc1cc([C@H]2Oc3cc([C@H]4Oc5cc(O)cc(O)c5C(=O)[C@H]4O)ccc3O[C@H]2CO)ccc1O`: the Potency result in experiment [1], in experiment [5] and in experiment [4] was “inactive” throughout. The Potency in experiment [8] is 23.5 µM (active).

In the case of `Clc1ccc(C2(c3ccc(-c4cn[nH]c4)cc3)CCNCC2)cc1`, the Potency was 23.5 µM (active) in experiment [6]; 5.26 µM (active) in experiment [7]; 18.7 µM (active) in experiment [8]; 6.62 µM (active) in experiment [2]; 16.6 µM (active) in experiment [3]. Moreover, the Potency result in experiment [5] and in experiment [4] was “inactive” each time.

Take `COc1cc2c(cc1Cc1cccc(Cl)c1F)c(=O)c(C(=O)O)cn2[C@H](CO)C(C)C`: the Potency result in experiment [1] is “inactive”. The Potency in experiment [5] was 13.7 µM (active).

`O[C@@H](COc1cccc2ncccc12)CN1CCN(C2c3ccccc3[C@@H]3[C@H](c4ccccc42)C3(F)F)CC1` (stereo partly drawn): the Potency is 11.8 µM (active) in experiment [6]; 3.35 µM (active) in experiment [7]; 14.8 µM (active) in experiment [8]; 9.35 µM (active) in experiment [2]; 4.73 µM (active) in experiment [3].

On to `COc1cc2c(cc1OC)CC(=O)N(CCCN(C)C[C@H]1Cc3cc(OC)c(OC)cc31)CC2`, for which the Potency entry in experiment [1] and in experiment [4] was “inactive” each time.

`Nc1ccn([C@@H]2O[C@H](CO)[C@@H](O)[C@H]2O)c(=O)n1`: the Potency in experiment [1] was 0.0294 µM (active); in experiment [8], 0.0235 µM (active); in experiment [5], 0.0077 µM (active); in experiment [3] it was 33.2 µM (active). Besides, the Potency result in experiment [4] was “inactive”.

On to `CC(C)N(CCCNC(=O)Nc1ccc(C(C)(C)C)cc1)C[C@H]1O[C@@H](n2cc(Br)c3c(N)ncnc32)[C@H](O)[C@H]1O`, for which the Potency result in experiment [1], in experiment [3] and in experiment [4] was “inactive” each time. Also, the figures for the Potency in experiment [8] and in experiment [5] were 18.7 µM (active) and 24.3 µM (active), respectively.

Consider `Cc1cc2c(cc1C1(c3ccc(C(=O)O)cn3)CC1)C(C)(C)CCC2(C)C`, for which the Potency result in experiment [1], in experiment [2], in experiment [5] and in experiment [4] was “inactive” in each case.

Regarding `COc1ccc(-c2ccc3ncc4c(c3c2)n(-c2ccc(N3CCNCC3)c(C(F)(F)F)c2)c(=O)n4C)cn1`, the Potency was 0.59 µM (active) in experiment [6]; 0.0132 µM (active) in experiment [7]; 0.372 µM (active) in experiment [8]; 0.0037 µM (active) in experiment [2]; 0.0306 µM (active) in experiment [5]; 0.0148 µM (active) in experiment [3]. In addition, the Potency in experiment [4] is 7.43 µM (active).

Regarding `Cc1cc(CS(=O)(=O)c2ccccc2)cc(OCc2ccc(CN3CCC[C@H]3CO)cc2)c1`, the Potency result in experiment [1] and in experiment [4] was “inactive” each time. In addition, the Potency in experiment [2] was 2.64 µM (active).

Turning to `Cc1ccc2c(=O)c3cccc(CC(=O)O)c3oc2c1C`, the figures for the Potency in experiment [6], in experiment [8] and in experiment [2] were 14.8 µM (active), 9.35 µM (active) and 16.6 µM (active), respectively. Besides, the Potency entry in experiment [7] and in experiment [4] was “inactive” in each case.

With `COc1cc2ncnc(Nc3cc(Br)c(O)c(Br)c3)c2cc1OC`, the Potency result in experiment [1] and in experiment [4] was “inactive” in each case. In experiment [8], the Potency was 0.0118 µM (active).

`CC[C@H]1OC(=O)[C@H](C)[C@@H](O[C@H]2C[C@@](C)(OC)[C@@H](O)[C@H](C)O2)[C@H](C)[C@@H](O[C@@H]2O[C@H](C)C[C@H](N(C)C)[C@H]2O)[C@](C)(O)C[C@H](C)C(=NOCOCCOC)[C@H](C)[C@@H](O)[C@]1(C)O`: the Potency result in experiment [6], in experiment [7], in experiment [8], in experiment [5], in experiment [3] and in experiment [4] was “inactive” throughout. For the same compound, the Potency in experiment [2] is 16.6 µM (active).

With `CN(C)CC[C@H](CSc1ccccc1)Nc1ccc(S(=O)(=O)NC(=O)c2ccc(N3CCN(Cc4ccccc4-c4ccc(Cl)cc4)CC3)cc2)cc1[N+](=O)[O-]`, the Potency in experiment [6] is 18.7 µM (active); in experiment [7] it was 0.0833 µM (active); in experiment [8], 3.72 µM (active); in experiment [2], 0.0148 µM (active); in experiment [4] it was 14.8 µM (active).

Consider `CN(C)S(=O)(=O)c1ccc2c(c1)C(=Cc1cc3c([nH]1)CCCC3)C(=O)N2`, for which the Potency entry in experiment [1] and in experiment [4] was “inactive” throughout. Besides, the Potency in experiment [2] was 3.72 µM (active).

For the compound `CN(C)CCOc1cc(-c2cn[nH]c2)ccc1NC(=O)C1COc2ccccc2O1` (stereo not drawn), the Potency entry in experiment [6], in experiment [7], in experiment [5] and in experiment [4] was “inactive” throughout. The Potency in experiment [8] is 18.7 µM (active); in experiment [2] it was 8.33 µM (active).

For `O=C1NC(=O)C(=Cc2ccc(-c3ccc(F)cc3O)o2)S1`, the Potency entry in experiment [1] was “inactive”. For the same compound, the Potency is 23.5 µM (active) in experiment [2] and 5.26 µM (active) in experiment [3].

Take `CC(C)c1onc(-c2c(Cl)cccc2Cl)c1COc1ccc(C=Cc2cccc(C(=O)O)c2)c(Cl)c1`: the Potency result in experiment [1] and in experiment [4] was “inactive” throughout. Also, the Potency in experiment [2] is 16.6 µM (active).

Regarding `O=C1CN2Cc3c(ccc(Cl)c3Cl)N=C2N1`, the Potency entry in experiment [1] and in experiment [4] was “inactive” throughout.

On to `Cc1ccc(NC(=O)c2cccc(N(C)C)c2)cc1NC(=O)c1ccc(O)cc1`, for which the Potency entry in experiment [6] and in experiment [7] was “inactive” each time. In addition, the Potency is 0.148 µM (active) in experiment [8], 0.187 µM (active) in experiment [2], 3.85 µM (active) in experiment [5] and 11.8 µM (active) in experiment [3].

On to `Cc1[nH]c(C=C2C(=O)Nc3ccc(S(=O)(=O)N(C)c4cccc(Cl)c4)cc32)c(C)c1C(=O)N1CCN(C)CC1`, for which the Potency in experiment [6] is 23.5 µM (active); in experiment [7], 2.09 µM (active); in experiment [8], 23.5 µM (active); in experiment [2], 11.8 µM (active); in experiment [5] it was 24.3 µM (active); in experiment [3], 14.8 µM (active). Besides, in experiment [4], the Potency is 18.7 µM (active).
